Results filed as inconclusive are left out. Entries that show only a call come without a potency. Activity calls are given as the source filed them. Calls follow the shape of the dose curve; as a rule, active = well fitted inhibition curve with a large enough effect; inconclusive = small, poorly fitted or top-dose-only effect; inactive = no such curve, though single readings can be large or run the other way.
Columns and labels:
[1] = system: Zika virus NS2B-NS3 protease (unlinked complex); assay: Primary screen GU Rhodamine qHTS for Zika virus inhibitors: Unlinked NS2B-NS3 protease assay (AID 1347159); also: nearly all actives have a fitted effect of over 60% in size
Outline: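 Percent inhibition came from the 15-min rise in Rhodamine110 fluorescence (1.5 microM substrate, ~15% conversion), normalized to no-inhibitor and no-enzyme wells and Hill-fitted. Unlinked protease, 25 nM, pH 8.0 Tris buffer; compounds up to 114 microM, 15-min preincubation.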

[2] = system: Zika virus NS2B-NS3 protease (linked construct); assay: Primary screen NINDS Rhodamine qHTS for Zika virus inhibitors (AID 1347160); also: nearly all actives have a fitted effect of over 55% in size
Outline: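 Rhodamine110-peptide cleavage (1.5 µM substrate) by 25 nM linked NS2B-NS3 enzyme at pH 8.0 (Tris, Tween 20), after 15 min RT preincubation with compounds; 15-min fluorescence change normalized to controls and Hill-fitted.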

| SMILES | Potency [1] | Potency [2] |
| --- | --- | --- |
| CC1CC(O)C2(OC1=O)OC1C(O)C3C4CCC5CC(OC6OC(CO)C(O)C(O)C6OC6OC(C)C(O)C(O)C6O)CCC5(C)C4CCC3(C)C1C2C (centres undefined) | inactive | inactive |
| O=C(O)c1ccc(CN2CCC(CN[C@@H]3C[C@H]3c3ccccc3)CC2)cc1 | inactive | inactive |
| COc1cc(O)cc(/C=C/c2ccc(O[C@@H]3O[C@H](CO)[C@@H](O)[C@H](O)[C@H]3O)cc2)c1 | inactive | inactive |
| CC1(C)CC[C@]2(C(=O)O[C@@H]3O[C@H](CO)[C@@H](O)[C@H](O)[C@H]3O)CC[C@]3(C)C(=CCC4[C@@]5(C)C[C@@H](O)[C@H](O)C(C)(C)C5CC[C@]43C)C2[C@@H]1O (some centres undefined) | inactive | inactive |
| COC(=O)c1cc(OC)c(O[C@@H]2O[C@@H](C)[C@H](O)[C@@H](O)[C@H]2O)c(OC)c1 | inactive | inactive |
| C[C@H]1CC[C@@H]2N(C1)C[C@@H]1[C@H]([C@@H](O)[C@H](O)[C@]3(O)[C@H]1C[C@@]14OC5(O)[C@@H](C[C@@H](O)[C@@H]31)[C@]4(C)CC[C@@H]5O)[C@]2(C)O | inactive | inactive |
| NCc1c[nH]c(=S)n1[C@@H]1CCc2c(F)cc(F)cc2C1 | inactive | inactive |

Reference: PubChem BioAssay (NCATS)
